ATXN2 expr inh – ATXN2 expression inhibition | HEK-293 ATXN2-luciferase reporter, luminescence, 24 h | Potency, µM (highest dose often 57 µM), most hits filed as inhibitors | actives 0.72% (n = 360,000); also: nearly all actives have a fitted effect of over 55% in size
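qHTS (up to 57 uM final) was run with 24 h compound exposure of reporter cells at 37 °C. Each well was multiplexed: SteadyGlo luminescence measured ATXN2-luciferase expression after a fluorogenic Gly-Phe-AFC viability readout (25 uM final).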
S2 tox – reduces viability in counter-screen for ATXN expression inhibitors; actives 0.49% (n = 400,000); Potency, µM (series often up to 56.7 µM), actives largely listed as cytotoxic; S2 cells (HEK-293 line with an ATXN2-luciferase reporter) viability, CellTiter-Fluor protease fluorescence, 24 h; AID 651635; also: nearly all actives have a fitted effect of over 40% in size
IL1B secr inh – inhibitors of inflammasome signaling (IL-1 beta secretion); THP-1 LPS/ATP IL-1B secretion, AlphaLISA, 16 h; hits give low values; activity change, % at 57.5 µM; actives 4.7% (n = 360,000); in the data active = activity change below about -50%; inconclusive = mostly about -30% to -49%
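THP-1 cells pretreated 1 hr with compounds (up to 57.5 uM final), then stimulated with LPS (250 ng/mL final) plus ATP (1.25 mM final); secreted IL-1B measured by AlphaLISA after 16 hr, decreased signal indicating inhibition.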
SW480 rereplic – induces DNA re-replication in SW480 colon adenocarcinoma cells; SW480 DNA re-replication, Hoechst DNA content imaging, 48 h; Potency, µM (titrated, usually from 46.1 µM), usual class: activators; actives 1.8% (n = 340,000); AID 624297; also: nearly all actives have a fitted effect of over 55% in size
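First, 250 cells per well were seeded. Next, compound or vehicle (23 nL) was pinned in, plates sat 48 hr at 37 C. Finally Hoechst was added for 40 min before fluorescence scanning.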
MCF10A rerep – DNA re-replication induction in MCF 10a cells. actives 2.9% (n = 350,000). AID 624296. MCF 10A DNA re-replication, Hoechst nuclear intensity, 48 h. Potency, µM (titrated, usually from 46.1 µM), hits mostly activators; also: nearly all actives have a fitted effect of over 50% in size
PINK1 expr mod – modulators of PINK1 expression; PINK1 immunofluorescence, high-content cytometry, 24 h; Potency, µM (top dose mostly 76.6 µM), most hits filed as activators; actives 0.2% (n = 410,000); active = well fitted activation curve with a large enough effect; inconclusive = small, poorly fitted or top-dose-only effect; cell line not stated here; also: nearly all actives have a fitted effect of over 65% in size
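Stable cell line treated 24 h with compounds at 5 concentrations (CCCP controls), then fixed and immunostained for PINK1 plus nuclear and cell stains; PINK1 immunofluorescence quantified by laser-scanning microplate cytometry.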
Numbers stand for hits; – = inactive; ? = inconclusive; · = no result shown; ! = a repeat was not active; [ ] = remark or other dose. Compounds with a hit are over-represented: about 7.1% of the library has one in this group of screens. Unless noted, calls follow the shape of the dose curve; as a rule, active = well fitted curve in the direction sought with a large enough effect; inconclusive = small, poorly fitted or top-dose-only effect, or another doubt; inactive = no such curve, though single readings can be large; an effect the other way counts as inactive or inconclusive.

SMILES | ATXN2 expr inh | S2 tox | IL1B secr inh | SW480 rereplic | MCF10A rerep | PINK1 expr mod
COc1cccc(NC(=O)Nc2ccc3nc(C)c(C)nc3c2)c1 | – | – | – | –[1.84 µM] | – | –
Cc1ccc(C(=O)Oc2ccccc2N2C(=O)C3CCC(C)CC3C2=O)cc1 (configuration not stated) | · | · | – | – | – | ·
O=C(N/N=C/c1ccc(Cl)cc1)c1sccc1OCc1ccc(F)cc1 | – | – | – | 9.2µM | 1.6µM | –
Cc1cccc(NC(=O)/C(C#N)=C/c2cn(CC(=O)NCc3ccco3)c3ccccc23)c1 | – | – | – | ? | 8.2µM | –
CC(=O)Nc1ccc(NC(=O)C(C)OC(=O)c2ccc(S(=O)(=O)N3CCCCCC3)cc2)cc1 (configuration not stated) | ? | ? | – | ? | 15µM | –
CC(C)OCCCNC(=O)c1ccc2c(c1)NC(=O)c1ccccc1S2 | – | – | – | ? | – | –
CCOc1ccc(N(CC(=O)Nc2cc(Cl)ccc2C)S(C)(=O)=O)cc1 | – | – | – | 18µM | ? | –
COc1ccc2c(c1)CC(C(=O)Nc1cc(Cl)ccc1C)CO2 (configuration not stated) | · | · | · | · | · | –
COc1ccc2cc3c(N)c(C(=O)N4CCCC4)sc3nc2c1 | – | – | -68.7 | – | – | –
COc1ccccc1-c1c(C)nn2c(N3CCC(C)CC3)cc(C)nc12 | – | – | -51 | ? | ? | –
CC(=O)c1ccc(NC(=O)CSc2nc(C3CCCC3)nc3c2c(=O)n(C)c(=O)n3C)cc1 | – | ? | · | · | · | –
Cc1cc(N(CCO)CCO)ccc1C(c1ccc(N(CCO)CCO)cc1C)c1ccccc1Cl | ? | · | -68.5 | – | ? | –
Cc1ccc(-c2cc(C(=O)Nc3cc(C)on3)c3ccccc3n2)cc1 | ? | – | – | ? | – | –
CCN(C(=O)CSc1cc(-c2ccccc2)c2ccc(OC)cc2n1)C1CCS(=O)(=O)C1 (configuration not stated) | – | – | -61.5 | – | ? | –
O=C(NCCCC1CCCC1)C1CCC(=O)N(Cc2cccc(F)c2)C1 (configuration not stated) | – | – | – | – | – | –
O=C(Nc1ccc(NC(=O)c2sc3ccccc3c2Cl)cc1)c1ccco1 | – | – | – | ? | 11.6µM | –
COCCN1C(=O)c2[nH]nc(-c3ccccc3O)c2C1c1ccc(Cl)c(Cl)c1 (configuration not stated) | · | · | · | · | · | –
Cc1cccc(NC(=S)N(CCN2CCOCC2)Cc2cc3cc4c(cc3[nH]c2=O)OCO4)c1 | – | – | – | – | – | –
COc1ccc(NC(=O)C2=CC(c3ccc(C)cc3)=NS(=O)(=O)N2C)cc1OC | – | ? | – | – | – | –
COc1ccc(S(=O)(=O)N2N=C(C)Oc3ccccc3C2=O)cc1 | – | ? | – | 3.98µM | 7.94µM | –
Cc1cc(C)c2cc(CN(CCO)C(=O)Nc3ccc(Cl)cc3)c(=O)[nH]c2c1 | – | ? | -58 | ? | ? | –
CC(C(=O)c1ccc(-c2ccccc2)cc1)[n+]1ccccc1 (configuration not stated) | ? | – | – | – | – | –
COc1ccccc1NC(=O)c1cc2c([nH]c1=O)CC(C)(C)CC2=O | – | – | · | · | · | –
Cc1ccc(C)c(N2CCN(C(=O)C3CCN(S(=O)(=O)c4cn(C)cn4)CC3)CC2)c1 | · | · | · | · | · | –
COc1cc(C2CC(=O)c3c([nH]c(C(=O)OCCOC(C)C)c3C)C2)cc(OC)c1OC (configuration not stated) | 31.6µM | ? | – | – | – | –
SMILES | ATXN2 expr inh | S2 tox | IL1B secr inh | SW480 rereplic | MCF10A rerep | PINK1 expr mod
O=C(O)CCc1ccc(-c2ccccc2)n1NC(=O)c1cccs1 | – | – | – | 23µM | – | –
CCc1ccc(OCc2ccccc2C(=O)Nc2ccc3nc(C)cc(N)c3c2)cc1 | 17µM | · | · | · | · | –
COc1ccc(/C=C2\CC/C(=C\c3ccc(OC)c(OC)c3)C2=O)cc1OC | – | – | – | ? | ? | –
NC1=NC(=O)/C(=C/c2ccc(Cl)cc2Cl)S1 | – | – | – | – | ? | –
Cc1ccc(C(=O)NCc2ccco2)cc1[N+](=O)[O-] | – | – | – | – | – | –
COc1cc(/C=C2\SC(=O)N(c3cccc(Cl)c3)C2=O)cc([N+](=O)[O-])c1O | – | – | – | – | – | –
CC(C)N(Cc1cn[nH]c1-c1ccc(-c2ccccc2)cc1)Cc1nccn1C | ? | ? | -74 | ? | ? | –
Cc1ccc(C(=O)NCCN2C3=NC[C@H](Cc4ccc(O)cc4)N3C[C@H]2Cc2ccc(O)cc2)cc1Br | – | – | – | –[9.22 µM] | – | –
CCOC(=O)c1cccc(NC(=O)c2cc3c(=O)n(C)c4ccccc4c3n2C)c1 | – | – | · | · | · | –
Cc1ccc2c(c1)c(N=O)c(O)n2Cc1ccc(Cl)cc1 | – | – | -73.5 | – | – | –
Cc1cc(C(=O)COC(=O)c2ccc(O)cc2O)c(C)n1-c1ccccc1 | – | ? | -81 | – | ? | –
Cc1cccc(N(Cc2cc3ccccc3[nH]c2=O)C(=O)c2cccc(Cl)c2)c1 | – | – | · | · | · | –
N#Cc1c(N)n(CCc2ccc(F)cc2)c2nc3ccccc3nc12 | – | · | -57 | 15µM | ? | –
COc1ccc(-c2cc(C(=O)OCC(=O)N(C)C)c3ccccc3n2)cc1 | – | – | – | – | – | –
CC(Oc1ccc(Cl)cc1Cl)C(=O)NC1=NN(c2ccccc2)C(=O)C1 (configuration not stated) | – | – | – | – | 18µM | –
CCC12CN3CC(C)(CN(C1)C3c1ccccc1C)C2=O (configuration not stated) | – | – | · | · | · | –
Cn1cccc1-c1cc(C(=O)N/N=C/c2ccc(Cl)cc2)[nH]n1 | – | – | – | – | ? | –
Cc1cc(C)cc(NC(=O)c2cc(S(=O)(=O)NCCC3=CCCCC3)ccc2F)c1 | ? | ? | · | · | · | –
Cc1ccc(-n2ncc3c(SCc4ccccn4)ncnc32)c(C)c1 | – | – | -69 | – | ? | –
O=S(=O)(NC(=NCc1ccccc1)c1ccc(F)cc1)c1ccc(Cl)cc1 | – | ? | – | – | 0.73µM | –
O=C(COC(=O)c1ccc(Cl)c([N+](=O)[O-])c1)NC1CCCC1 | – | – | – | – | – | –
COc1cccc(CNC(=O)c2c(OC)cc(=O)n3c2CCN(C(=O)C2CC=CCC2)CC3)c1 (configuration not stated) | · | – | · | · | · | –
COc1ccccc1CNc1ncnc2c1c(-c1ccccc1)cn2-c1ccc(Br)cc1 | · | · | · | · | · | –
Cn1c(=O)n(C)c2cc(NS(=O)(=O)c3ccc4c(c3)CCCC4)ccc21 | – | – | – | – | 23.1µM | –
CC1(C)C(=O)C=CC(=O)C(C)(C)C(=O)C=CC(=O)C(C)(C)C2=CC=C(O2)C(C)(C)C(=O)C=CC1=O | 25µM | · | -97 | ? | 7.3µM | –
O=[N+]([O-])c1cc(O)c2ncccc2c1 | 5.01µM | ? | -94.6 | – | ? | –
